In the supplement of paper PMC4709259 one finds mean cell size and cell count data, which are given here for 40 compounds.

Structures are written as SMILES. Structures can show the parent of a compound that is named as a salt. ± gives the standard deviation.

One test deals with Jurkat. In words: mean cell size (FSC-A) relative to DMSO control (fraction of control); higher = larger cells. The following applies: 48 h. Summed up:
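Jurkat cells at 600 cells/µl were incubated for 1 h and then treated for 48h with the Enzo Screen-Well FDA Approved Drug Library v2.0 at 25µM, with DMSO at 0.9% (v/v) final. Compounds that reduced counts below 20% of controls were retested in 10-fold dilutions down to 25nM. Cell count and mean cell size, taken as forward scatter area, were measured by flow cytometry relative to solvent-only controls. Each plate carried 6-12 controls, and values are means of 3 biological replicates.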
`COc1ccc(O)cc1` [Mequinol] (concentration: 25 µM) showed a mean cell size of 1.15 ± 0.034.

`C=C(c1ccc(C(=O)O)cc1)c1cc2c(cc1C)C(C)(C)CCC2(C)C` [Bexarotene] (concentration: 2.5 µM) displayed a mean cell size of 0.942 ± 0.017. Same read-out and setting: for `Cc1ccsc1C(=CCCN1CCC[C@@H](C(=O)O)C1)c1sccc1C` [Tiagabine·HCl] (concentration: 25 µM) the value was 0.936 ± 0.064; for `Nc1ccn([C@H]2CC[C@@H](CO)O2)c(=O)n1` [Zalcitabine (2',3'-Dideoxycytidine)] (concentration: 25 µM), 1.31 ± 0.061. The same measure, in the same setting: next, `COC(=O)[C@@H]1CC2=CC(=O)CC[C@]2(C)[C@@]23O[C@@H]2C[C@@]2(C)[C@@H](CC[C@@]24CCC(=O)O4)[C@H]13` [Eplerenone] (concentration: 25 µM): 1.19 ± 0.035. Same read-out and setting: for `CC[C@H]1OC(=O)[C@H](C)[C@@H](O[C@H]2C[C@@](C)(OC)[C@@H](O)[C@H](C)O2)[C@H](C)[C@@H](O[C@@H]2O[C@H](C)C[C@H](N(C)C)[C@H]2O)[C@](C)(O)C[C@@H](C)CN(C)[C@H](C)[C@@H](O)[C@]1(C)O` [Azithromycin] (concentration: 25 µM) the value was 0.948 ± 0.027.

The subject of another test is Jurkat. In words: cell count relative to DMSO control (fraction of control); higher = more cells (less growth inhibition). The following applies: 48 h.
`CCOC(=O)C1=C(COCCN)NC(C)=C(C(=O)OC)C1c1ccccc1Cl` (stereo unspecified) [Amlodipine] (concentration: 25 µM) had a cell count of 0.268 ± 0.055.

On to `CC(C)NCC(O)COc1cccc2ccccc12` (stereo unspecified) [Propranolol·HCl] (concentration: 25 µM), for which the cell count turned out to be 0.633 ± 0.015. With `CC1(C)O[C@@H]2C[C@H]3[C@@H]4C[C@H](F)C5=CC(=O)C=C[C@]5(C)[C@H]4[C@@H](O)C[C@]3(C)[C@]2(C(=O)CO)O1` [Flunisolide] (concentration: 2.5 µM), the cell count came to 0.893 ± 0.11. The same measure, in the same setting: next, `CCN(CC)CC#CCOC(=O)C(O)(c1ccccc1)C1CCCCC1` (stereo unspecified) [Oxybutynin Chloride] (concentration: 25 µM): 0.895 ± 0.049. The same measure, in the same setting: for `Nc1cccc2c1CN(C1CCC(=O)NC1=O)C2=O` (stereo unspecified) [Lenalidomide] (concentration: 25 µM) the value was 1.03 ± 0.11; for `N=C(N)c1ccc(OCCCCCOc2ccc(C(=N)N)cc2)cc1` [Pentamidine Isethionate] (concentration: 25 µM), 0.601 ± 0.055; for `CCCCC[C@H](O)/C=C/[C@H]1[C@H](O)CC(=O)[C@@H]1C/C=C\CCCC(=O)O` [Dinoprostone] (concentration: 25 µM), 0.399 ± 0.11.

For the compound `NCCCC(N)(C(=O)O)C(F)F` (stereo unspecified) [Eflornithine·HCl] (concentration: 25 µM), the cell count turned out to be 0.985 ± 0.073.

The compound `CO[C@H]1O[C@@H]2O[C@@]3(C)CC[C@H]4[C@H](C)CC[C@@H]([C@H]1C)[C@@]24OO3` [Artemether] (concentration: 25 µM) returned a cell count of 0.632 ± 0.0091. On the same count and under the same terms, next, `CCC1(C)CC(=O)NC1=O` (stereo unspecified) [Ethosuximide] (concentration: 25 µM): 1.08 ± 0.074. The same measure, in the same setting: for `CCOC(=O)c1ccc(C#Cc2ccc3c(c2)C(C)(C)CCS3)nc1` [Tazarotene] (concentration: 25 µM) the value was 0.698 ± 0.18; for `OCCOCCN1CCN(C2=Nc3ccccc3Sc3ccccc32)CC1` [Quetiapine Fumarate] (concentration: 25 µM), 0.534 ± 0.17; for `CC(C)(O/N=C(\C(=O)N[C@@H]1C(=O)N2C(C(=O)[O-])=C(C[n+]3ccccc3)CS[C@H]12)c1csc(N)n1)C(=O)O` [Ceftazidime] (concentration: 25 µM), 0.884 ± 0.095.

Compound `C[C@]12C=CC(=O)C=C1CC[C@@H]1[C@@H]2[C@@H](O)C[C@@]2(C)[C@H]1CC[C@]2(O)C(=O)CO` [Prednisolone] (concentration: 25 µM) yielded a cell count of 0.836 ± 0.14. The same measure, in the same setting: next, `Nc1nc(N)c2nc(-c3ccccc3)c(N)nc2n1` [Triamterene] (concentration: 25 µM): 0.398 ± 0.082. With `CC1(C)O[C@@H]2C[C@H]3[C@@H]4CCC5=CC(=O)C=C[C@]5(C)[C@H]4[C@@H](O)C[C@]3(C)[C@]2(C(=O)CO)O1` [Desonide] (concentration: 25 µM), the cell count was found to be 0.857 ± 0.014. With `CC(=O)OCC(=O)[C@@]1(O)CC[C@H]2[C@@H]3CCC4=CC(=O)CC[C@]4(C)[C@@]3(F)[C@@H](O)C[C@@]21C` [Fludrocortisone Acetate] (concentration: 25 µM), the cell count is 0.63 ± 0.033.

`CC(=O)OCC(=O)[C@@]1(O)CC[C@H]2[C@@H]3CCC4=CC(=O)CC[C@]4(C)[C@H]3C(=O)C[C@@]21C` [Cortisone Acetate] (concentration: 25 µM) yielded a cell count of 0.823 ± 0.082. On the same count and under the same terms, for `COc1cc([C@@H]2c3cc4c(cc3[C@@H](O[C@@H]3O[C@@H]5CO[C@@H](C)O[C@H]5[C@H](O)[C@H]3O)[C@H]3COC(=O)[C@H]23)OCO4)cc(OC)c1O` [Etoposide] (concentration: 250 nM) the value was 0.243 ± 0.051; for `Cc1cn([C@@H]2C[C@@H](O)[C@H](CO)O2)c(=O)[nH]c1=O` [Telbivudine] (concentration: 25 µM), 1.04 ± 0.17; for `CC#C[C@]1(O)CC[C@H]2[C@@H]3CCC4=CC(=O)CCC4=C3[C@@H](c3ccc(N(C)C)cc3)C[C@@]21C` [Mifepristone] (concentration: 25 µM), 0.424 ± 0.054.

On to `CC(C)(C)C(=O)OCOP(=O)(COCCn1cnc2c(N)ncnc21)OCOC(=O)C(C)(C)C` [Adefovir Dipivoxil] (concentration: 25 µM), for which the cell count turned out to be 0.23 ± 0.019. Still for that read-out and setting: for `O=C(O)C1(C(=O)O)CCC1.[NH2-].[NH2-].[Pt+2]` [Carboplatin] (concentration: 25 µM) the value was 0.51 ± 0.029; for `COc1cc(C(=O)NS(=O)(=O)c2ccccc2C)ccc1Cc1cn(C)c2ccc(NC(=O)OC3CCCC3)cc12` [Zafirlukast] (concentration: 25 µM), 0.381 ± 0.062. The same measure, in the same setting: for `NCCNCCNCCN` [Trientine Dihydrochloride] (concentration: 25 µM) the value was 1.02 ± 0.14. `CC(CCc1ccccc1)NCC(O)c1ccc(O)c(C(N)=O)c1` (stereo unspecified) [Labetalol·HCl] (concentration: 25 µM): the cell count turned out to be 0.821 ± 0.1. Take `CCCCc1ncc(/C=C(\Cc2cccs2)C(=O)O)n1Cc1ccc(C(=O)O)cc1` [Eprosartan Mesylate] (concentration: 25 µM): the cell count was found to be 0.864 ± 0.071. The same measure, in the same setting: next, `CCc1c2c(nc3ccc(OC(=O)N4CCC(N5CCCCC5)CC4)cc13)-c1cc3c(c(=O)n1C2)COC(=O)[C@]3(O)CC` [Irinotecan·HCl] (concentration: 250 nM): 0.414 ± 0.034. `CC(=O)OCC(=O)[C@@]12OC3(CCCC3)O[C@@H]1C[C@H]1[C@@H]3CCC4=CC(=O)C=C[C@]4(C)[C@@]3(F)[C@@H](O)C[C@@]12C` [Amcinonide] (concentration: 25 µM) had a cell count of 0.823 ± 0.039. Still for that read-out and setting: next, `CC(=O)N[C@@H](CS)C(=O)O` [Acetylcysteine] (concentration: 25 µM): 0.772 ± 0.059; `NS(=O)(=O)c1cc(C(=O)O)c(NCc2ccco2)cc1Cl` [Furosemide] (concentration: 25 µM): 0.249 ± 0.11; `CCCCc1nc(Cl)c(CO)n1Cc1ccc(-c2ccccc2-c2nnn[nH]2)cc1` [Losartan Potassium] (concentration: 25 µM): 0.418 ± 0.1. Still for that read-out and setting: next, `NC(=O)N1c2ccccc2C=Cc2ccccc21` [Carbamazepine] (concentration: 25 µM): 1.14 ± 0.065. Still for that read-out and setting: next, `CCCCNC(=O)NS(=O)(=O)c1ccc(C)cc1` [Tolbutamide] (concentration: 25 µM): 0.606 ± 0.22; `COc1ccc(O)cc1` [Mequinol] (concentration: 25 µM): 0.863 ± 0.063; `C=C(c1ccc(C(=O)O)cc1)c1cc2c(cc1C)C(C)(C)CCC2(C)C` [Bexarotene] (concentration: 2.5 µM): 0.955 ± 0.09.

`Cc1ccsc1C(=CCCN1CCC[C@@H](C(=O)O)C1)c1sccc1C` [Tiagabine·HCl] (concentration: 25 µM): the cell count turned out to be 0.839 ± 0.013.

As for `Nc1ccn([C@H]2CC[C@@H](CO)O2)c(=O)n1` [Zalcitabine (2',3'-Dideoxycytidine)] (concentration: 25 µM), the cell count turned out to be 0.336 ± 0.073. The same measure, in the same setting: for `COC(=O)[C@@H]1CC2=CC(=O)CC[C@]2(C)[C@@]23O[C@@H]2C[C@@]2(C)[C@@H](CC[C@@]24CCC(=O)O4)[C@H]13` [Eplerenone] (concentration: 25 µM) the value was 0.521 ± 0.06; for `CC[C@H]1OC(=O)[C@H](C)[C@@H](O[C@H]2C[C@@](C)(OC)[C@@H](O)[C@H](C)O2)[C@H](C)[C@@H](O[C@@H]2O[C@H](C)C[C@H](N(C)C)[C@H]2O)[C@](C)(O)C[C@@H](C)CN(C)[C@H](C)[C@@H](O)[C@]1(C)O` [Azithromycin] (concentration: 25 µM), 0.628 ± 0.078.
